Source: PubChem BioAssay (Tox21)
Inconclusive results are not listed. The source made the active and inactive calls. Unless noted, the call rests on the fitted dose curve; in most records, active means well fitted curve in the direction sought with a large enough effect in the repeat runs; inconclusive means weak or mixed curves; inactive means no such curve, though single readings can be large; an effect the other way counts as inactive or inconclusive.

Tests used:
[1] = target: Thyrotropin receptor (Homo sapiens) (UniProt P16473); experiment: qHTS assay to identify small molecule agonists of the thyroid stimulating hormone receptor (TSHR) signaling pathway (AID 1224843; calls by dose curve; further: nearly all actives have a fitted effect of over 45% in size)
How it was run: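 Cell line HEK293 with TSHR; density 800/well. Exposure 30 min RT. Readout HTRF cAMP (cAMP-d2/anti-cAMP-cryptate), 1 h RT before reading.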

[2] = qHTS assay to identify small molecule agonists of the hypoxia (HIF-1) signaling pathway - cell viability counter screen (AID 1224844; calls by dose curve; further: nearly all actives have a fitted effect of over 50% in size)
How it was run: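 HRE-bla ME-180 cells in medium with 0.5% dialyzed FBS were preincubated 5 hrs at 37C, exposed to compounds for 17 hrs, then viability was read as CellTiter-Glo luminescence after 30 min at room temperature, in the reporter wells.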

[3] = qHTS assay to identify small molecule agonists of H2AX (AID 1224845; active means well fitted activation curve with a large enough effect in the signal ratio in the repeat runs, not every such curve was filed as active; the % refers to the signal ratio)
How it was run: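 Wild-type CHO-K1 cells plated overnight, then exposed 3 hr at 37C to compounds at 15 concentrations (0.76% DMSO). Lysed, then HTRF anti-pH2AX(S139)-cryptate/anti-H2AX-d2 detection after 24 hr at room temperature; emissions 665 and 620 nm.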

[4] = qHTS assay to identify small molecule agonists of the hypoxia (HIF-1) signaling pathway (AID 1224846; active means well fitted activation curve with a large enough effect in the signal ratio in the repeat runs, not every such curve was filed as active; the % refers to the signal ratio)
How it was run: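 HRE-bla ME-180 cells (beta-lactamase reporter under hypoxia response element) were plated at 2,000 cells/well in medium with 0.5% dialyzed FBS, rested 5 hrs, then given compounds in DMSO for 17 hrs at 37C, 5% CO2. Reporter induction was read with CCF4-AM FRET substrate.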

[5] = qHTS assay to identify small molecule agonists of H2AX - cell viability counter screen (AID 1224847; calls by dose curve; further: top concentration of the series differs between compounds; nearly all actives have a fitted effect of over 30% in size)
How it was run: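 Wild-type CHO-K1 cells (10% FBS medium) were plated overnight at 37C, exposed to compounds at 15 concentrations for 3 hr at 37C (0.76% DMSO final), and viability was read as CellTiter-Glo luminescence after 30 min at room temperature.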

[6] = qHTS RealTime-Glo MT Cell Viability Assay in HepG2 cells - 24 hour (AID 1224867); further: nearly all actives have a fitted effect of over 50% in size
How it was run: (§1)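 Luminescence read-out: viable HepG2 cells reduce a prosubstrate to a NanoLuc substrate, giving a signal proportional to live cell number. Reads taken at 0, 8, 16, 24, 32 and 40 h of compound exposure at 37 C.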

[7] = qHTS RealTime-Glo MT Cell Viability Assay in HEK293 cells - 32 hour (AID 1224868); further: top concentration of the series differs between compounds; nearly all actives have a fitted effect of over 50% in size
How it was run: (§2)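 Nonlytic real-time viability readout: viable cells convert prosubstrate to NanoLuc substrate, giving luminescence proportional to live cell number. HEK293, 600 cells/well, compound added after 5 h, continuous culture at 37 C.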

[8] = qHTS RealTime-Glo MT Cell Viability Assay in HepG2 cells - 40 hour (AID 1224870); further: nearly all actives have a fitted effect of over 50% in size
How it was run: (§3)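 HepG2 cells mixed with RealTime-Glo MT reagents (NanoLuc plus cell-permeant prosubstrate) were seeded at 600 cells/well, incubated 5 h at 37 C/5% CO2, then pinned with compounds in DMSO; nonlytic luminescence tracked viability during 40 h treatment.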

[9] = A CellTox Green Cytotoxicity Assay to monitor cytotoxicity in HEK293 cells - 40 hour (AID 1224871); further: nearly all actives have a fitted effect of over 45% in size
How it was run: (§4)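 HEK293 cells premixed with CellTox Green dye were seeded at 600 cells/well and left 5 h at 37 C/5% CO2 before pin transfer of 23 nL compound in DMSO. Fluorescence from dye bound to dead-cell DNA was read during 40 h treatment.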

[10] = qHTS RealTime-Glo MT Cell Viability Assay in HEK293 cells - 16 hour (AID 1224872)
How it was run: as §2

[11] = qHTS RealTime-Glo MT Cell Viability Assay in HepG2 cells - 8 hour (AID 1224873); further: nearly all actives have a fitted effect of over 55% in size
How it was run: as §3

[12] = qHTS RealTime-Glo MT Cell Viability Assay in HEK293 cells - 40 hour (AID 1224874); settings: RealTime-Glo luminescence; max response: hits give low values; further: nearly all actives have a fitted effect of over 50% in size
How it was run: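 HEK293 cells mixed with RealTime-Glo reagents (NanoLuc plus cell-permeant prosubstrate) at 600 cells/well, preincubated 5 h at 37 C/5% CO2, then given 23 nL compound in DMSO. Nonlytic luminescence from viable cells was read at 0, 8, 16, 24, 32 and 40 h.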

[13] = qHTS RealTime-Glo MT Cell Viability Assay in HepG2 cells - 32 hour (AID 1224877); further: nearly all actives have a fitted effect of over 55% in size
How it was run: as §1

[14] = A CellTox Green Cytotoxicity Assay to monitor cytotoxicity in HEK293 cells - 0 hour (AID 1224869); further: nearly all actives have a fitted effect of over 50% in size
How it was run: as §4

[15] = A CellTox Green Cytotoxicity Assay to monitor cytotoxicity in HEK293 cells - 24 hour (AID 1224875); further: nearly all actives have a fitted effect of over 45% in size
How it was run: as §4

[16] = A CellTox Green Cytotoxicity Assay to monitor cytotoxicity in HepG2 cells - 24 hour (AID 1224878); further: nearly all actives have a fitted effect of over 45% in size
How it was run: (§5)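 HepG2 cells were seeded together with the CellTox Green dye at 600 cells/well, left 5 h at 37 C/5% CO2, then given compounds in DMSO. Fluorescence from dye bound to dead-cell DNA was read repeatedly over 40 h of treatment at 37 C.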

[17] = A CellTox Green Cytotoxicity Assay to monitor cytotoxicity in HepG2 cells - 40 hour (AID 1224879); further: nearly all actives have a fitted effect of over 40% in size
How it was run: as §5

[18] = A CellTox Green Cytotoxicity Assay to monitor cytotoxicity in HepG2 cells - 16 hour (AID 1224876); further: nearly all actives have a fitted effect of over 45% in size
How it was run: as §5

[19] = qHTS assay to identify small molecule antagonists of the estrogen related receptor (ERR) signaling pathway from Tox21 library (AID 1224848); further: nearly all actives have a fitted effect of over 50% in size
How it was run: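 Screening used an ERR reporter line supplied by NTP, exposed for 18 h at 37 C to library compounds delivered in DMSO. Signal was luciferase luminescence developed with ONE-Glo at room temperature for 30 min.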

[20] = qHTS assay to identify small molecule agonists of the estrogen related receptor (ERR) signaling pathway from Tox21 library (AID 1224849; calls by dose curve; further: nearly all actives have a fitted effect of over 15% in size); settings: ERR reporter cell line, ONE-Glo luciferase, 18 h; at 92.4 µM (top of the series) unless noted
How it was run: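 ERR reporter cell line (NTP) seeded, rested 6 h at 37 C/5% CO2, then pinned with Tox21 compounds in DMSO. After 18 h at 37 C, ONE-Glo luciferase luminescence was read following 30 min at room temperature.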
On the % scale 0 is the no-effect control and ±100 the full control effect.

Sequence of Thyrotropin receptor (Homo sapiens) (P16473 whole entry, looked up): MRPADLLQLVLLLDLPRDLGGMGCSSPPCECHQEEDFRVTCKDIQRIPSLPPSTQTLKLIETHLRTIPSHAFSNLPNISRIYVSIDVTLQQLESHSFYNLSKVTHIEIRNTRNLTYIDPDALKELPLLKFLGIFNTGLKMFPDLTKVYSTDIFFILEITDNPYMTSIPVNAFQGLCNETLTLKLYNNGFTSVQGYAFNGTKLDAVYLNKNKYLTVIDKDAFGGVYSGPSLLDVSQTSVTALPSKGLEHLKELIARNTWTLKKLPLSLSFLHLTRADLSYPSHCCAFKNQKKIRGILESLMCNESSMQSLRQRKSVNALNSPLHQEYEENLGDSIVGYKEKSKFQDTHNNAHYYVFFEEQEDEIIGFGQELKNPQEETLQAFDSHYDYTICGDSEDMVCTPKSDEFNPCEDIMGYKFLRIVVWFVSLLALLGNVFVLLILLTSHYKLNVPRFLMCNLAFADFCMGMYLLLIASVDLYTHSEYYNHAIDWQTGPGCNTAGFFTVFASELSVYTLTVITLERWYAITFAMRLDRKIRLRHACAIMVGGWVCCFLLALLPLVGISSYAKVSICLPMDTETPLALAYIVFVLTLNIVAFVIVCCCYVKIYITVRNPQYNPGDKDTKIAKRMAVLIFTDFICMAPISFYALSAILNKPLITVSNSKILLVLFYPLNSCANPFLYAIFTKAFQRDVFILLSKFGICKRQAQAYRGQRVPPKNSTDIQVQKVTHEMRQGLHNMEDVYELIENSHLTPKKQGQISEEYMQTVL

O=C1[C@@H]2[C@H]3CC[C@H](C3)[C@@H]2C(=O)N1CCCCN1CCN(c2ncccn2)CC1
inactive: Potency [1] | Potency [2] | Potency [3] | outcome [4] | Potency [5] | Potency [6] | Potency [7] | Potency [8] | Potency [9] | Potency [10] | Potency [11] | max response [12] -0.051% | Potency [13]

CCCCCCCCCCCCCOC(=O)CCSCCC(=O)OCCCCCCCCCCCCC
inactive: activation [1] -1.63% [at 19 µM] | activity change, negative = cytotoxicity [2] 4.03% [at 15.8 µM] | activation (H2AX phosphorylation) [3] 0.898% [at 31.6 µM] | activation [4] 0.146% [at 15.8 µM] | activity change, negative = cytotoxicity [5] -1.78% [at 31.6 µM] | activity change, negative = cytotoxicity [6] -1.37% [at 15.8 µM] | activity change, negative = cytotoxic [7] -0.356% [at 15.8 µM] | cytotoxicity [14] 6.82% [at 15.8 µM] | activity change, negative = cytotoxic [8] 6.27% [at 15.8 µM] | cytotoxicity increase [9] 7.8% [at 15.8 µM] | activity change, negative = cytotoxicity [10] -1.74% [at 15.8 µM] | viability change, negative = cytotoxic [11] -12% [at 15.8 µM] | max response [12] -0.06% | activity change [15] 16% [at 15.8 µM, hits give high values] | activity change, negative = cytotoxic [13] 0.647% [at 15.8 µM] | cytotoxicity [16] -0.358% [at 15.8 µM] | cytotoxicity increase [17] -4.11% [at 15.8 µM]

CC(=O)NCCO
inactive: Potency [1] | Potency [2] | Potency [3] | outcome [4] | Potency [5] | Potency [6] | Potency [7] | Potency [8] | Potency [10] | Potency [11] | max response [12] 8.1% | Potency [15] | Potency [18] | Potency [13] | Potency [16] | Potency [17]

CCOc1ncc(F)c(=O)[nH]1
inactive: Potency [1] | Potency [2] | Potency [3] | outcome [4] | Potency [5] | Potency [6] | Potency [7] | Potency [14] | Potency [8] | Potency [9] | Potency [10] | Potency [11] | max response [12] -0.726% | Potency [15] | Potency [18] | Potency [13] | Potency [16] | Potency [17]

CCC(C)(C)C(=O)O
inactive: Potency [1] | Potency [2] | Potency [3] | outcome [4] | Potency [5] | Potency [6] | Potency [7] | Potency [14] | Potency [8] | Potency [10] | Potency [11] | max response [12] -0.784% | Potency [15] | Potency [18] | Potency [13] | Potency [16] | Potency [17]

NC(=O)CCCCC(N)=O
inactive: Potency [1] | Potency [2] | Potency [3] | outcome [4] | Potency [5] | Potency [6] | Potency [7] | Potency [8] | Potency [9] | Potency [10] | Potency [11] | max response [12] 1.27% | Potency [15] | Potency [13] | Potency [16]

CCCCCCCCCCCCCCN(C)C
inactive: activation [1] 2.75% [at 19 µM] | activity change, negative = cytotoxicity [2] -7.12% [at 15.8 µM] | activation (H2AX phosphorylation) [3] 0.821% [at 31.6 µM] | activation [4] -0.0233% [at 15.8 µM] | activity change, negative = cytotoxicity [5] 0.248% [at 31.6 µM] | activity change, negative = cytotoxicity [6] 1.14% [at 15.8 µM] | activity change, negative = cytotoxic [7] -30.2% [at 15.8 µM] | cytotoxicity [14] -21.7% [at 15.8 µM] | activity change, negative = cytotoxic [8] 10.3% [at 15.8 µM] | cytotoxicity increase [9] -34.7% [at 15.8 µM] | viability change, negative = cytotoxic [11] -0.602% [at 15.8 µM] | max response [12] -29.2% | activity change [15] -31.5% [at 15.8 µM, hits give high values] | cytotoxicity increase [18] -1.78% [at 15.8 µM] | activity change, negative = cytotoxic [13] 5.76% [at 15.8 µM] | cytotoxicity [16] -3.33% [at 15.8 µM] | cytotoxicity increase [17] -7.14% [at 15.8 µM]

CCN(CC)CCNC(=O)c1cc(Cl)c(N)cc1OC
inactive: Potency [1] | Potency [2] | Potency [3] | Potency [5] | Potency [6] | Potency [7] | Potency [14] | Potency [8] | Potency [10] | Potency [11] | max response [12] -5.88% | Potency [15] | Potency [18] | Potency [13] | Potency [16] | Potency [17]

CC(C)(C)CCCCCCOC(=O)c1ccccc1C(=O)OCCCCCCC(C)(C)C
inactive: Potency [1] | Potency [2] | Potency [3] | Potency [5] | Potency [19] | activity change, positive = activation [20] -3.55% | Potency [6] | Potency [7] | Potency [14] | Potency [8] | Potency [9] | Potency [10] | Potency [11] | max response [12] 7.13% | Potency [15] | Potency [18] | Potency [13] | Potency [16] | Potency [17]

O=NN(CCCl)C(=O)NCCCl
inactive: Potency [1] | Potency [2] | Potency [3] | Potency [5] | Potency [19] | activity change, positive = activation [20] 2.54% [at 42.5 µM] | Potency [6] | Potency [7] | Potency [14] | Potency [8] | Potency [9] | Potency [10] | Potency [11] | max response [12] 8.5% | Potency [15] | Potency [13]

CC[C@@H](CO)NCCN[C@@H](CC)CO
inactive: Potency [1] | Potency [2] | Potency [3] | Potency [5] | Potency [19] | activity change, positive = activation [20] 0.599% [at 42.5 µM] | Potency [6] | Potency [7] | Potency [14] | Potency [8] | Potency [9] | Potency [10] | Potency [11] | max response [12] 5.04% | Potency [15] | Potency [18] | Potency [13] | Potency [16] | Potency [17]

CC(C(=O)O)c1ccc(C(=O)c2cccs2)cc1 (stereo not drawn)
inactive: Potency [1] | Potency [2] | Potency [3] | Potency [5] | Potency [6] | Potency [7] | Potency [14] | Potency [8] | Potency [10] | Potency [11] | max response [12] 0.273% | Potency [15] | Potency [13] | Potency [16] | Potency [17]

Cc1cccc(C)c1NC(=O)c1cc(S(N)(=O)=O)c(Cl)cc1O
inactive: Potency [1] | Potency [2] | Potency [3] | outcome [4] | Potency [5] | Potency [6] | Potency [7] | Potency [9] | Potency [10] | Potency [11] | max response [12] 1.94% | Potency [15] | Potency [18] | Potency [13] | Potency [16]

O=c1[nH][nH]c(=O)c2cc([N+](=O)[O-])ccc12
inactive: Potency [1] | Potency [2] | Potency [3] | Potency [5] | Potency [6] | Potency [7] | Potency [14] | Potency [9] | Potency [10] | Potency [11] | max response [12] -11.6% | Potency [15] | Potency [18] | Potency [13] | Potency [17]
